A number with no mark means an inactive call. No rule for the calls is given here.
Biological target: Pantothenate synthetase (Mycobacterium tuberculosis (strain ATCC 25618 / H37Rv)) (UniProt P9WIL5)
Assay: Recombinant Mtb pantothenate synthetase (PanC) inhibitors, coupled enzyme, confirmatory (AID 375);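 also: 0% = full reaction with vehicle and 100% = no enzyme background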
Conditions: coupled enzyme assay; at 10 µM, stronger effect = higher value

Sequence of Pantothenate synthetase (Mycobacterium tuberculosis (strain ATCC 25618 / H37Rv)) (P9WIL5 whole entry, looked up): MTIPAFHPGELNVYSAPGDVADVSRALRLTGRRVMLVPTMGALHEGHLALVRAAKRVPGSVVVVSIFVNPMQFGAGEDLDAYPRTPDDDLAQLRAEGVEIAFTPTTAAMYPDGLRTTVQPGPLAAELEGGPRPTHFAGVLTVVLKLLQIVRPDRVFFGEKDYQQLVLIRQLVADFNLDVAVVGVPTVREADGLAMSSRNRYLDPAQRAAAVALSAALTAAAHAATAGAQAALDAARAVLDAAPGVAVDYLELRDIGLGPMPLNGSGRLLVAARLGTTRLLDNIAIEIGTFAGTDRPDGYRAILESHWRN

| SMILES | inhibition [%] |
| --- | --- |
| CCOC(=O)N1CCN(S(=O)(=O)c2cc(Cl)ccc2Cl)CC1 | 3 |
| CCc1c(C(=O)Nc2cc(C)ccc2OC)[nH]c(C)c1C(C)=O | 0 |
| Cn1c(-c2ccc(C(C)(C)C)cc2)n[nH]c1=S | 0 |
| O=C(OCCCN1C(=O)c2ccccc2C1=O)c1ccco1 | 2 |
| O=C(NCC1COc2ccccc2O1)c1ccc(NC(=O)c2ccco2)cc1 (stereo not given) | 0 |
| O=C(CCn1c(=O)oc2ccccc21)N1CCN(c2ccccc2Cl)CC1 | 0 |
| O=C(CN1CCN(c2ncc(C(F)(F)F)cc2Cl)CC1)Nc1ccc2c(c1)OCO2 | 0 |
| CCOC(=O)C1=C(C)Nc2nnnn2C1c1c[nH]c2ccccc12 (stereo not given) | 3 |
| Cc1ccc(CCNC(=O)C2CCN(S(=O)(=O)c3c(C)nn(C)c3C)CC2)cc1 | 0 |
| CCCn1c2c(c(O)c(C(=O)NC)c1=O)CCCC2 | 5 |
| CC1CCC2C(C1)c1sc(=O)[nH]c1SC2(C)C (stereo not given) | 2 |
| CCN(CC)c1ncc(C)c(=O)[nH]1 | 1 |
| CC(=O)Nc1ccc(Oc2ccc3nc(C)[nH]c3c2)cc1 | 0 |
| CC(=O)Nc1c(O)nc(SCC(=O)Nc2nnc(CC(C)C)s2)[nH]c1=O | 9 |
| CCc1nnc(NC(=O)c2ccc(S(=O)(=O)N(CC(C)C)CC(C)C)cc2)o1 | 0 |
| COCCCNCC(=O)Nc1ccc(OC(F)(F)F)cc1 | 3 |
| CCCCNC(=O)c1nnn(-c2ccccc2)c1N | 0 |
| COc1ccc(CN(C(=O)c2oc3ccccc3c2C)C2CCS(=O)(=O)C2)cc1 (stereo not given) | 0 |
| N#CC1=C(N)N(c2ccc(Oc3ccccc3)cc2)C(=O)C1 | 2 |
| COc1cc([C@@H]2[C@H]3CN(C)CC=C3C(C#N)=C(N)C2(C#N)C#N)cc2c1OCO2 | 0 |

| SMILES | inhibition [%] |
| --- | --- |
| NC(=O)c1c(NC(=O)Cc2cccs2)sc2c1CCC2 | 0 |
| CN(c1ccccc1)C(c1ccc(F)cc1)c1nnnn1CC1CCCO1 (stereo not given) | 0 |
| CCOc1cccc(OCCCCn2ccnc2)c1 | 0 |
| C[C@]12C[C@H](O)[C@H]3[C@@H](CCC4=CC(=O)CC[C@@]43C)[C@@H]1CC[C@@H]2C(=O)CO | 0 |
| Oc1c(C(c2ccccc2)N2CCc3ccccc3C2)sc2ncnn12 (stereo not given) | 0 |
| Cn1c(=O)c2c(ncn2CC(=O)OCC(=O)NC2CCCc3ccccc32)n(C)c1=O (stereo not given) | 3 |
| Cc1cc(C(=O)CSc2nc3ccccc3[nH]2)c(C)n1C | 12 |
| Cc1noc(C)c1C(=O)Nc1sc(C)c(C)c1C#N | 2 |
| CC(CC(=O)NC1CCSC1=O)c1ccccc1 (stereo not given) | 0 |
| COc1cccc(-c2nc(CS(=O)CC(=O)NCCCOC(C)C)c(C)o2)c1 (stereo not given) | 2 |
| CCOC(=O)c1ccc2[nH]c3c(c2c1)CCCCC3=O | 0 |
| CSc1ccccc1C(=O)NC1CC2CCC1C2 (stereo not given) | 0 |
| Cc1sc2nc(CN3CCN(S(=O)(=O)c4cccc5nonc45)CC3)[nH]c(=O)c2c1C | 0 |
| CC(=O)OCC(=O)[C@H]1CC[C@H]2[C@@H]3CCC4=CC(=O)CC[C@]4(C)[C@H]3CC[C@]12C | 1 |
| O=C(Nc1cnccn1)c1cccs1 | 0 |
| O=C(O)CC1=C(O)C(=O)N(c2ccccc2)C1c1ccccc1 (stereo not given) | 0 |
| CCn1nnnc1SCC(=O)N1CCOCC1 | 11 |
| Cc1cc(C)cc(-n2ccnc2SCC(=O)Nc2ccc3c(c2)OCCO3)c1 | 0 |
| Cc1nnc(NCCc2ccccc2)n(N)c1=O | 5 |
| COC(=O)c1c(NC(=O)CSc2nnnn2C)sc(C)c1C | 0 |

Reference: PubChem BioAssay
